Consider 39 compounds from PubChem BioAssay (NCI).

Structures are written as SMILES. The panel holds about 83,000 compounds, 20% with a hit somewhere; the sample as a whole holds those more often.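 Growth was measured after 48 h exposure to one concentration of compound in 96-well plates. Values under 10 count as active.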 Calls of active or inactive are those of the source.

One assay concerns U251 CNS. The assay can be described thus: NCI-60 one-dose screen, 48 h (100 = growth as untreated, 0 = no growth, -100 = all killed). To be noted: 10 µM unless noted.
For the compound `O=C(CC12CC3CC(CC(C3)C1)C2)NCCOCCOCCOCCNC(=O)c1cc2c(o1)C(=O)c1ccccc1C2=O`, the growth was -19.6% (active). Consider `Cc1cc2c(F)c(Oc3ncnc(Nc4ccc(N5C[C@@H](C)N[C@@H](C)C5)cc4)c3C#N)cc(F)c2[nH]1`, for which the growth was 11.2% (inactive). For the compound `COc1ccc(NC(=O)c2cccc(-c3cc(=O)c4c(O)c(OC)c(OC)cc4o3)c2)cc1`, the growth was 73.2% (inactive). As to `Nc1c(-c2nc3ccc(Br)cc3c(=O)[nH]2)nnn1-c1ccccc1`, the growth was 38.6% (inactive). Regarding `CCOc1cc(N)ccc1C(=O)NCCCN(CC)CC`, the growth is 104% (inactive).

For the compound `CCN(CC)S(=O)(=O)c1ccc(O)c(NC(=O)c2[nH]c(C)c(C(C)=O)c2CCc2ccc(Cl)cc2)c1`, the growth was 31.1% (inactive). On to `C=CC(=O)Nc1cccc(C)c1Nc1cc(-c2cccnc2Cc2c(C)c(OC)cc(OC)c2C)ncn1`, for which the growth was -16.1% (active).

On to `CC(C)c1ccc(C(=O)OC(=O)c2ccc(C(C)C)cc2)cc1`, for which the growth was 91.2% (inactive).

The test system of the next assay is PC-3 prostate. The description is as above. The settings on record: 10 µM unless noted.
For `Clc1ccc(/C=C/c2nc(Nc3ccc(Cl)cc3)c3ccccc3n2)cc1`, the growth is 99.2% (inactive). For the compound `CCOC(=O)c1c(C)nc2c(c1N)/C(=C/c1ccc(OC)cc1)C(=O)N2Cc1ccc(F)cc1`, the growth is -52.5% (active). The same measure, in the same setting: to `CCCCN1CCN(c2ccc3nc(-c4ccc5nc(-c6cc(OC)c(OC)c(OC)c6)[nH]c5c4)[nH]c3c2)CC1` belongs 57.4% (inactive); to `O=C1CCC(N2C(=O)c3cccc(NCCCC4CCN(CCNC(=O)c5cc6c(o5)C(=O)c5ccccc5C6=O)CC4)c3C2=O)C(=O)N1` (configuration not stated), 2.13% (active); to `COc1ccc(-c2cncnc2N)cc1OC`, 90.6% (inactive). Turning to `O=S(=O)(NCCNc1cc(-c2c(-c3cccc(O)c3)nc3sccn23)ccn1)c1ccc(Br)cc1`, the growth was 49.8% (inactive).

In the case of `CC(=O)c1sc(-c2ccccc2)cc1N`, the growth is 90.8% (inactive).

As to `Nc1c(C(=O)c2ccccc2)nnc2ncnn12`, the growth was 97.9% (inactive). Take `CCNCCNc1cc(-c2ccc(C#N)cc2)c(C#N)c2nc3ccccc3n12`: the growth was 44.7% (inactive). Regarding `Fc1ccc(Nc2nc(Nc3ccc(-c4nc5ccccc5[nH]4)cc3)c3cn[nH]c3n2)cc1`, the growth is 76.6% (inactive).

In the case of `COc1c(C)cnc(CSc2nc(-c3ccc(C)cc3)cn2-c2ccc(Cl)cc2)c1C`, the growth was 81.7% (inactive). As for `Cc1c2c(cn1Cc1ccccc1)CCc1cn[nH]c1-2`, the growth was 74.9% (inactive). In the case of `COc1ccc(O)c(-c2cc(-c3ccccc3)c(C#N)c(=O)[nH]2)c1`, the growth was 78.3% (inactive). Regarding `CC(=O)Nc1ccc(C(=O)/C=C/c2ccccc2)cc1`, the growth is 84.3% (inactive). On to `CCCCCCCC/C=C/CCCCCCCC1=NCC[N+]1(CCO)CCO`, for which the growth was 31.9% (inactive).

Take `Cc1nc(Nc2ccc(NC(=S)Nc3ccccc3)cc2)nc2nc(Nc3cccc(Cl)c3)[nH]c(=O)c12`: the growth is 93.1% (inactive). For `O=[N+]([O-])c1ccc(-c2cc3c(Nc4ccc(Sc5nc6ccccc6s5)c(Cl)c4)ncnc3s2)cc1`, the growth was 28.3% (inactive).

`CC(=[N-])N1CCC[C@@H](Nc2c3ccccc3nc3ccccc23)C1.[Cl][Pt].[NH-]CCC[NH-]`: the growth was 70.6% (inactive). For the compound `OC(c1cccc(OCc2ccccc2)c1)c1nnc(-c2ccccc2)o1` (configuration not stated), the growth was 81% (inactive). Turning to `COc1ccc(-c2nnc(SCC(=O)NC3=NN=C(c4ccccc4)CS3)o2)cc1`, the growth is 86.8% (inactive).

As for `CC(=O)Nc1cccc(C2=CC(c3ccc(C)cc3)n3ncnc3N2)c1` (configuration not stated), the growth is 84.1% (inactive). The same measure, in the same setting: the value for `CC(C)OC(=O)NNC(=O)c1ccncc1` was 104% (inactive); that for `O=C(CC1Sc2ccccc2NC1=O)NNc1ccc(F)cc1` (configuration not stated) was 52.5% (inactive). For the compound `CCCCCCCSc1ccc(C(=O)O)cc1`, the growth was 99.9% (inactive).

For `CC(c1ccc(-n2cccn2)cc1)c1cnc(N2CCc3ccc(C(N)=O)cc3C2)s1` (configuration not stated), the growth is 59.1% (inactive). For `CCN(CC)CCCNC(=O)c1ccc(N)cc1`, the growth was 101% (inactive).

Consider `CSc1nc2sc3cc(Cl)ccc3n2c(=N)c1C#N`, for which the growth is 66.4% (inactive). Still for that read-out and setting: the value for `CCNCCNc1cc(C2CCCC2)c(C#N)c2nc3ccccc3n12` was 39.6% (inactive). On the same count and under the same terms, the value for `COc1cc2oc3cc(C)oc(=O)c3c2cc1OC` was 98.4% (inactive). On the same count and under the same terms, to `Cc1nc(Nc2cccc(NC(=O)Nc3ccc(Cl)cc3)c2)c2ccccc2n1` belongs 77.9% (inactive); to `CCc1c(C(=O)N[C@@H]2c3cc(Cl)ccc3CC[C@@H]2O)[nH]c(C)c1C(C)=O`, 49.8% (inactive); to `O=C(CC12CC3CC(CC(C3)C1)C2)NCCOCCOCCOCCNC(=O)c1cc2c(o1)C(=O)c1ccccc1C2=O`, 13.1% (inactive). Regarding `Cc1cc2c(F)c(Oc3ncnc(Nc4ccc(N5C[C@@H](C)N[C@@H](C)C5)cc4)c3C#N)cc(F)c2[nH]1`, the growth was 42.4% (inactive). Take `COc1ccc(NC(=O)c2cccc(-c3cc(=O)c4c(O)c(OC)c(OC)cc4o3)c2)cc1`: the growth was 86.2% (inactive). On to `Nc1c(-c2nc3ccc(Br)cc3c(=O)[nH]2)nnn1-c1ccccc1`, for which the growth is 73.4% (inactive).

For the compound `CCOc1cc(N)ccc1C(=O)NCCCN(CC)CC`, the growth was 101% (inactive). In the case of `CCN(CC)S(=O)(=O)c1ccc(O)c(NC(=O)c2[nH]c(C)c(C(C)=O)c2CCc2ccc(Cl)cc2)c1`, the growth was 32.8% (inactive). As for `C=CC(=O)Nc1cccc(C)c1Nc1cc(-c2cccnc2Cc2c(C)c(OC)cc(OC)c2C)ncn1`, the growth was 8.05% (active).

As to `CC(C)c1ccc(C(=O)OC(=O)c2ccc(C(C)C)cc2)cc1`, the growth is 86.8% (inactive).
